Source: PubChem BioAssay AID1159580 (chemical genetic matrix, 2015)
About 2,000 (36%) of roughly 5,500 compounds were called active. Not shown: some 18% with an inconclusive outcome. No stated cut-off is given here; in the data, active means normalized growth mostly below about 0.91 (no sharp cut-off); inconclusive means no clear call, values can overlap the other calls; inactive means mostly above about 0.92. Some of the results follow.

Experiment: chemical genetic growth profiling, strain panel (AID 1159580);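 further: tested at 20 µM; growth read once vehicle control cultures reached saturation at 30 °C; 1 = growth at the plate median or of vehicle wells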
Conditions: growth OD

Measured: normalized growth

Cc1occc(=O)c1/C=C/O
inactive: S. cerevisiae deletion strains, locus YBR021W, strain FUR4, stronger effect = lower value 0.994 | S. cerevisiae deletion strains, locus YBR229C, strain ROT2, stronger effect = lower value 1 | S. cerevisiae deletion strains, locus YCL029C, strain bik1, stronger effect = lower value 1.02 | S. cerevisiae deletion strains, locus YDL035C, strain GPR1, stronger effect = lower value 0.999 | S. cerevisiae deletion strains, locus YDL074C, strain BRE1, stronger effect = lower value 1.01 | S. cerevisiae deletion strains, locus YDL101C, strain DUN1, stronger effect = lower value 1 | S. cerevisiae deletion strains, locus YDL134C, strain PPH21, stronger effect = lower value 0.997 | S. cerevisiae deletion strains, locus YDL185W, strain tfp1, stronger effect = lower value 1.03 | S. cerevisiae deletion strains, locus YDL192W, strain arf1, stronger effect = lower value 1.02 | S. cerevisiae deletion strains, locus YDR101C, strain arx1, stronger effect = lower value 0.989 | S. cerevisiae deletion strains, locus YDR150W, strain NUM1, stronger effect = lower value 0.999 | S. cerevisiae deletion strains, locus YDR162C, strain NBP2, stronger effect = lower value 0.991 | S. cerevisiae deletion strains, locus YDR318W, strain mcm21, stronger effect = lower value 1.01 | S. cerevisiae deletion strains, locus YDR388W, stronger effect = lower value 1.01 | S. cerevisiae deletion strains, locus YDR502C, strain sam2, stronger effect = lower value 0.995 | S. cerevisiae deletion strains, locus YEL061C, strain CIN8, stronger effect = lower value 1 | S. cerevisiae deletion strains, locus YER110C, stronger effect = lower value 1.02 | S. cerevisiae deletion strains, locus YER155C, strain BEM2, stronger effect = lower value 0.996 | S. cerevisiae deletion strains, locus YER167W, strain BCK2, stronger effect = lower value 0.996 | S. cerevisiae deletion strains, locus YGL078C, strain dbp3, stronger effect = lower value 1.03 | S. cerevisiae deletion strains, locus YGL086W, strain mad1, stronger effect = lower value 0.989 | S. cerevisiae deletion strains, locus YGL248W, strain PDE1, stronger effect = lower value 0.995 | S. cerevisiae deletion strains, locus YGR078C, strain PAC10, stronger effect = lower value 0.996 | S. cerevisiae deletion strains, locus YGR135W, strain pre9, stronger effect = lower value 1.02 | S. cerevisiae deletion strains, locus YGR252W, strain gcn5, stronger effect = lower value 0.985 | S. cerevisiae deletion strains, locus YHR030C, strain SLT2, stronger effect = lower value 1 | S. cerevisiae deletion strains, locus YHR079C, strain IRE1 (second series), stronger effect = lower value 1.02 | S. cerevisiae deletion strains, locus YHR094C, strain hxt1, stronger effect = lower value 1.01 | S. cerevisiae deletion strains, locus YHR129C, strain ARP1, stronger effect = lower value 1 | S. cerevisiae deletion strains, locus YHR200W, strain rpn10, stronger effect = lower value 1.01 | S. cerevisiae deletion strains, locus YIL066C, strain RNR3, stronger effect = lower value 1 | S. cerevisiae deletion strains, locus YIL073C, strain SPO22, stronger effect = lower value 1.03 | S. cerevisiae deletion strains, locus YIL125W, strain kgd1, stronger effect = lower value 1.01 | S. cerevisiae deletion strains, locus YIR030C, strain dcg1, stronger effect = lower value 1.01 | S. cerevisiae deletion strains, locus YJL095W, strain BCK1, stronger effect = lower value 0.989 | S. cerevisiae deletion strains, locus YJL134W, strain LCB3, stronger effect = lower value 1.01 | S. cerevisiae deletion strains, locus YJL168C, strain set2, stronger effect = lower value 1.01 | S. cerevisiae deletion strains, locus YJL187C, strain SWE1 (second series), stronger effect = lower value 0.998 | S. cerevisiae deletion strains, locus YJR043C, strain POL32, stronger effect = lower value 0.991 | S. cerevisiae deletion strains, locus YJR075W, strain HOC1, stronger effect = lower value 0.995 | S. cerevisiae deletion strains, locus YKL009W, strain mrt4, stronger effect = lower value 1.01 | S. cerevisiae deletion strains, locus YKL068W, stronger effect = lower value 1.01 | S. cerevisiae deletion strains, locus YKL085W, strain MDH1 (second series), stronger effect = lower value 1.02 | S. cerevisiae deletion strains, locus YKL085W, strain MDH1, stronger effect = lower value 1.02 | S. cerevisiae deletion strains, locus YKL190W, strain CNB1, stronger effect = lower value 1.01 | S. cerevisiae deletion strains, locus YKR001C, strain vps1, stronger effect = lower value 1.01 | S. cerevisiae deletion strains, locus YLR039C, strain RIC1, stronger effect = lower value 1.02 | S. cerevisiae deletion strains, locus YLR058C, strain SHM2, stronger effect = lower value 1 | S. cerevisiae deletion strains, locus YLR102C, strain apc9, stronger effect = lower value 1.01 | S. cerevisiae deletion strains, locus YLR262C, strain YPT6, stronger effect = lower value 1.07 | S. cerevisiae deletion strains, locus YLR268W, strain sec22, stronger effect = lower value 1.01 | S. cerevisiae deletion strains, locus YLR330W, strain CHS5, stronger effect = lower value 1 | S. cerevisiae deletion strains, locus YLR342W, strain FKS1 (second series), stronger effect = lower value 1.01 | S. cerevisiae deletion strains, locus YLR371W, strain rom2, stronger effect = lower value 1.02 | S. cerevisiae deletion strains, locus YLR418C, strain cdc73, stronger effect = lower value 0.977 | S. cerevisiae deletion strains, locus YML016C, strain PPZ1, stronger effect = lower value 1 | S. cerevisiae deletion strains, locus YML032C, strain rad52, stronger effect = lower value 1.01 | S. cerevisiae deletion strains, locus YML124C, strain tub3, stronger effect = lower value 1.01 | S. cerevisiae deletion strains, locus YMR078C, strain ctf18, stronger effect = lower value 1 | S. cerevisiae deletion strains, locus YMR223W, strain ubp8, stronger effect = lower value 0.997 | S. cerevisiae deletion strains, locus YMR263W, strain SAP30, stronger effect = lower value 0.999 | S. cerevisiae deletion strains, locus YMR307W, strain GAS1, stronger effect = lower value 1.02 | S. cerevisiae deletion strains, locus YNL067W, strain RPL9B, stronger effect = lower value 0.993 | S. cerevisiae deletion strains, locus YNL153C, strain GIM3, stronger effect = lower value 0.994 | S. cerevisiae deletion strains, locus YNL233W, strain BNI4, stronger effect = lower value 0.974 | S. cerevisiae deletion strains, locus YNL250W, strain rad50, stronger effect = lower value 1.01 | S. cerevisiae deletion strains, locus YNL271C, strain bni1, stronger effect = lower value 1.04 | S. cerevisiae deletion strains, locus YNL298W, strain CLA4, stronger effect = lower value 1.02 | S. cerevisiae deletion strains, locus YNL307C, strain MCK1, stronger effect = lower value 1.02 | S. cerevisiae deletion strains, locus YNR052C, strain pop2, stronger effect = lower value 1.01 | S. cerevisiae deletion strains, locus YOL006C, strain TOP1, stronger effect = lower value 0.981 | S. cerevisiae deletion strains, locus YOL012C, strain htz1 0.887 | S. cerevisiae deletion strains, locus YOL147C, strain pex11, stronger effect = lower value 1.01 | S. cerevisiae deletion strains, locus YOR061W, strain CKA2, stronger effect = lower value 1.01 | S. cerevisiae deletion strains, locus YOR069W, strain VPS5, stronger effect = lower value 1 | S. cerevisiae deletion strains, locus YOR136W, strain idh2, stronger effect = lower value 1.02 | S. cerevisiae deletion strains, locus YOR144C, strain elg1, stronger effect = lower value 1.01 | S. cerevisiae deletion strains, locus YOR184W, strain ser1, stronger effect = lower value 1 | S. cerevisiae deletion strains, locus YOR316C, strain cot1, stronger effect = lower value 1.03 | S. cerevisiae deletion strains, locus YPL241C, strain CIN2, stronger effect = lower value 1 | S. cerevisiae deletion strains, locus YPR119W, strain clb2, stronger effect = lower value 1.02 | S. cerevisiae deletion strains, locus YPR141C, strain kar3, stronger effect = lower value 1.02 | S. cerevisiae deletion strains, locus YPR163C, strain tif3, stronger effect = lower value 0.994 | S. cerevisiae deletion strains, locus YPR167C, strain met16, stronger effect = lower value 1.02 | S. cerevisiae deletion strains, strain wtn01, stronger effect = lower value 1.03 | S. cerevisiae strains, strain wild type, stronger effect = lower value 1.01
